This excerpt belongs to a sample that is enriched for hits.
GIRK2 act: activators of NPY4-receptor-primed GIRK2 channels, summary, cell-based, HEK293, thallium flux | G protein-activated inward rectifier potassium channel 2 (Homo sapiens), P48051 | HEK293 GIRK2/NPY4 cells, thallium flux fluorescence | activation (% efficacy), % for hits at 37.5 µM | 34,000 tested, under 10 active | AID 1259324, 2017;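 active = primary screen hit, no activity in plain HEK293 cells, and in GIRK2-only cells above 5% efficacy rising with concentration; inactive = the rest, including fluorescent compounds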;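 note: efficacy is normalized control-subtracted fluorescence 15 s after thallium addition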
AMPAR-TARP mod: modulators of GluA2-stargazin AMPA receptor complexes, primary screen, cell-based, membrane potential dye. 3.5% of 40,000 active. calls only at 30 µM. Voltage-dependent calcium channel gamma-2 subunit (Mus musculus) + Glutamate receptor 2 …. HEK293 GluA2+stargazin, membrane potential dye (FDSS), glutamate EC50; hits were called plate by plate, in both directions;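 active = any of four per-well response measures lying three or more SD from its plate-wide compound average, in either direction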
Active calls of the source: *; i = inactive; nt = no result given; + = active, no number; ! = repeats disagree.

SMILES	GIRK2 act	AMPAR-TARP mod
COc1ccc(C(CNC(=O)C2CCCCC2)N2CCOCC2)cc1 (configuration not stated)	nt	+
CC(=O)CC1(O)C(=O)N(CCCOc2ccccc2C)c2ccccc21 (configuration not stated)	i	i
O=C(Nc1cccc(-c2cnc3n2CCC3)c1)c1cc(-c2ccco2)on1	i	+
Cn1c(=O)c2cc(C(=O)NCc3ccco3)sc2n(C)c1=O	i	i
O=C(c1nc2ccccc2s1)N(CCc1ccccc1)Cc1ccccn1	i	+
O=C(Cc1cccs1)N1CCN(c2ccc(-c3ccccn3)nn2)CC1	i	+
CCOc1ccc(NC(=O)CSc2nc(=O)n(CCO)c3c2CCCC3)cc1	i	+
O=S(=O)(c1ccccc1F)N1CCN(c2ccc3nnc(-c4ccco4)n3n2)CC1	i	+
COc1ccc(OC)c(-c2ccc(=O)n(CCNC(=O)Nc3cc(C)cc(C)c3)n2)c1	i	+
O=C(Nc1cccc([N+](=O)[O-])c1)c1ccc(=O)n(Cc2ccccc2F)c1	i	+
Cn1nc(-c2ccc(NS(=O)(=O)c3ccc(-c4ccccc4)cc3)cc2)ccc1=O	i	i
Cn1c(=O)n(CC(N)=O)c(=O)c2c1nc1n(-c3ccccc3Cl)c(-c3ccccc3)cn21	nt	i
COC(=O)N1CCC(CNC(=O)C(=O)NCCc2ccccc2)CC1	i	i
O=C1CC(NC(=O)NCc2cccc3ccccc23)CN1 (configuration not stated)	i	nt
COc1cccc(NC(=O)c2sccc2S(=O)(=O)N2CCN(c3ccc(Cl)cc3)CC2)c1	i	nt
COc1cc(/C=C2\Oc3cc(OC(=O)c4ccccc4F)ccc3C2=O)cc(OC)c1OC	nt	+
COc1ccc(CCNC(=O)CC2CCCCN2S(=O)(=O)c2ccc(Cl)cc2)cc1 (configuration not stated)	nt	+
O=C(NC1CC(=O)N(c2ccccc2)C1)c1ccccc1C(F)(F)F (configuration not stated)	nt	i
COc1ccc(Cl)cc1S(=O)(=O)NCC1CCN(C(=O)Nc2ccc(F)cc2)CC1	i	+
Cc1cccc(NC(=O)CSc2ccc(NC(=O)c3ccco3)nn2)c1C	i	i
Cc1ccc(C)c(N2C(=O)N(Cc3ccccc3F)C3CS(=O)(=O)CC32)c1 (configuration not stated)	i	+
CC(=O)Nc1cccc(NC(=O)c2csc(Nc3cccc(Cl)c3)n2)c1	i	nt
CCc1ccc(Oc2cc(N3CCC(C(=O)NCc4ccc(C)cc4)CC3)ncn2)cc1	i	i
Cc1csc(NC(=O)c2ccc(S(=O)(=O)Nc3ccc(OC(F)(F)F)cc3)o2)n1	i	+
CCOc1ccc2ccccc2c1C(=O)NCC(c1cccs1)N1CCOCC1 (configuration not stated)	i	+
SMILES	GIRK2 act	AMPAR-TARP mod
COC(=O)C1CCN(C(=O)c2cc3c(=O)n(C)c(=O)n(C)c3s2)CC1	i	i
COc1ccc(F)cc1CN1CCN(c2cc(C)nc3c4c(C)cc(C)nc4nn23)CC1	i	+
CCOc1ccc(-n2nnnc2SC(C)C(=O)Nc2cccc(C(C)=O)c2)cc1 (configuration not stated)	nt	+
CCc1cccc2sc(N3CCN(C(=O)CS(=O)(=O)Cc4ccccc4)CC3)nc12	i	i
COc1ccc(Cl)cc1S(=O)(=O)Nc1cc(Cl)ccc1O	i	i
O=C(Nc1ccc(F)c(Cl)c1)c1cc(C2CC2)n(C2CCS(=O)(=O)C2)n1 (configuration not stated)	i	+
COC(=O)N1CCC(CNC(=O)c2cccn(C)c2=O)CC1	i	i
O=C(O)c1cc2ccccc2c(=O)n1CCc1ccccc1	nt	i
COc1ccc(Nc2nnc(C)c(=O)[nH]2)cc1OC	i	i
Cn1ccc(C(=O)N=c2sc3cc4c(cc3n2C)OCCO4)n1	i	i
COC(=O)N1CCC(CNS(=O)(=O)c2ccc3c(c2)CCCC3)CC1	i	i
Cc1cc(C(=O)Nc2cccc(N3CCCC3=O)c2)ccc1[N+](=O)[O-]	i	+
Cc1c(C)n2c3c(=O)n(CCCc4ccccc4)c(=O)n(C)c3nc2n1C(C)C	i	+
Cc1ccnc(Nc2ccc(N3CCN(S(=O)(=O)c4ccc(F)cc4)CC3)nn2)c1	i	nt
COc1ccc(S(=O)(=O)N2CCCCC2CC(=O)NCc2ccccc2Cl)cc1 (configuration not stated)	nt	+
COc1ccc(CCS(=O)(=O)Nc2ccc3c(c2)N(C(=O)C(C)(C)C)CC3)cc1	i	+
Cc1cc(C)n(-c2ccc(N3CCCC(C(=O)Nc4ccc(-n5cnnn5)cc4)C3)nn2)n1 (configuration not stated)	i	i
CC(C)(C)N1CC(c2nc3ccccc3n2CCOc2ccc(Cl)cc2)CC1=O (configuration not stated)	nt	i
COc1cc(N2CCN(S(=O)(=O)c3cc(Cl)ccc3Cl)CC2)nc(OC)n1	i	i
Cc1ccc(OCC(=O)Nc2ccc3c(c2)CCCN3S(=O)(=O)c2ccc(C)cc2)cc1	nt	i
Cc1c(C)n2c3c(=O)n(Cc4ccc(F)cc4)c(=O)n(C)c3nc2n1CCCN(C)C	i	+
Cc1ccc(C)c(C(=O)N(CCc2ccccc2)Cc2ccccn2)c1	i	i
Cc1ccc(NC(=O)N2CCN(c3ccc(Nc4cccnc4)nn3)CC2)cc1C	i	i
CCCCOc1ccc(CN2C(=O)C(=O)c3cc(C)cc(C)c32)cc1	i	nt
O=C(CCCS(=O)(=O)c1ccc(Cl)cc1)Nc1nc(-c2cc([N+](=O)[O-])cs2)cs1	nt	i
SMILES	GIRK2 act	AMPAR-TARP mod
COc1ccccc1CNC(=O)CSc1ccc(NC(=O)c2ccco2)nn1	i	i
O=C(COc1ccccc1)NCC1(c2ccccc2)CCOCC1	i	i
O=C(CN1C(=O)c2ccccc2S1(=O)=O)NC1CCCCCC1	i	i
COc1ccc(N2CCN(C(c3cccs3)C(C)NS(=O)(=O)c3ccc(F)cc3)CC2)cc1 (configuration not stated)	nt	i
O=C(NCC1CCN(C(=O)c2cccnc2)CC1)C(=O)Nc1ccc2c(c1)OCO2	i	i
COc1ccc(C)cc1N1CCCn2c1nc1c2c(=O)n(Cc2ccccc2C)c(=O)n1C	nt	i
CN(C)C(CNC(=O)Nc1cccs1)c1ccco1 (configuration not stated)	i	i
CCCc1nc2ccccc2n1Cc1ccccc1OC	nt	+
COc1cccc(CNC(=O)CCc2c(C)nn(-c3nc(C)cc(=O)[nH]3)c2C)c1	i	i
Cc1[nH]c(=O)nc(SCC(=O)NC2CCCC2)c1C#N	i	i
Cc1noc(C2CN(C(=O)Cn3cnc4ccccc4c3=O)C2)n1	i	i
Cc1c(Cl)cccc1NC(=O)C(=O)NCC1COC2(CCCC2)O1 (configuration not stated)	i	i
CCN(CC)CCn1c(SCC#N)nc2cc(C(=O)OC)ccc2c1=O	i	+!
COc1ccc(CNC(=O)CSc2nc(-c3ccccc3)[nH]c2S(=O)(=O)c2ccccc2)cc1	i	i
CC(=O)Nc1ccc(NC(=O)c2ccc(=O)n(Cc3ccccc3Cl)c2)cc1	i	i

Compound activity from PubChem.
